Out of some 65,000 compounds screened, about 2,100 (3.2%) showed an effect of 50% or more. The median lay at about -52%. This is one part of a sample in which strong results are shown more often than they occur.

This assay relates to Plasmodium falciparum. As to the kind of experiment: Screen against P. falciparum Asexual Blood Stage (ABS), at 5uM. Type of assay: functional, Dd2. Particulars: tested at 5 uM.
As for `CCCc1nc(C(C)(C)NC(=O)C2CC(=O)N(CC)C2)no1` (configuration not stated), the INHIBITION is -33.1%. As for `CCN(C)C(=O)CCN(C)Cc1cnc(C)s1`, the INHIBITION is -125%.

On to `CCN1CCCC(O)(CN(C)Cc2ccccc2F)C1` (configuration not stated), for which the INHIBITION worked out at 57.5%.

Turning to `Cn1cnc(S(=O)(=O)N2CCCc3cc(F)cc(F)c32)c1Cl`, the INHIBITION stood at -84.8%. Turning to `CCOc1ccnc(N2CCCN(c3nc(CC)ns3)CC2)n1`, the INHIBITION is listed as -63.7%. The value for `COCCN1C[C@@H]2[C@@H](OC)CCN(Cc3cccs3)[C@@H]2C1` was 66.1%. Turning to `CCOCC(O)CN1CCN(C(=O)c2ccc(OC)cc2)CC1` (configuration not stated), the INHIBITION is listed as -24.3%. Regarding `Cc1ccc(CN(C)C(=O)CNC(C)(C)c2noc(C(C)(C)C)n2)o1`, the INHIBITION was found to be -62.5%. Next, `O=C(NCCc1cccnc1)c1cn(CCN2CCNCC2)nn1`: -75.5%. The value for `CCC(NC(=O)CN(C)Cc1ccc(C)o1)c1ccc(Br)cc1` (configuration not stated) was 37.3%; that for `COCc1cccc(CNC(=O)CN2CCCC2c2noc(C)n2)c1` (configuration not stated) was -27.1%; that for `Cc1cccc(N2CC[C@H]3CO[C@H](CN(C)Cc4ccco4)[C@H]3C2)n1` was 50.7%. Next, `c1ccc2c(c1)nnn2CCCNC1CCOC2(CCOCC2)C1` (configuration not stated): -4.37%. Take `CCC(Nc1nc(CCN)nc2ccccc12)c1cc(C)ccn1` (configuration not stated): the INHIBITION is reported as -22%. Next, `O=C(c1ccccc1)N1CCCn2c(CN3CCCCC3)nnc2C1`: -94.3%; `COc1cc2c(cc1CN1CCc3sccc3C1C)OCO2` (configuration not stated): 69.3%. For `Cn1cccc1C(=O)N1CCC2(CCN2c2ncccn2)C1` (configuration not stated), the INHIBITION is -28.5%. The value for `Cc1ccc(CCNc2nc(-c3ccncc3)nc3c2CCNCC3)o1` was -88.2%. The value for `CCC(O)(CNCc1ccncc1)c1ccc(Br)cc1` (configuration not stated) was 8.37%; that for `CC(C)(C)n1ncc2c1CCCC2NCc1cccc2c1OCO2` (configuration not stated) was 56.8%. The value for `Cc1ccsc1CN1C[C@@H]2COC[C@]2(CNC(=O)c2ccco2)C1` was 21.9%. As for `CC(C)(C)C1CCC(NCCN2CCOCC2)CC1` (configuration not stated), the INHIBITION amounted to 56.3%. The value for `Cn1ccnc1C(=O)N1CCC2(CCN2c2ncccn2)C1` (configuration not stated) was -49.3%; that for `COc1ccc(C2CCCCCN2S(C)(=O)=O)cc1` (configuration not stated) was -92.8%; that for `CCN1CCc2cc(-c3cncn3CC(=O)NC(C)(C)C)ccc21` was 66.2%. The value for `CSCCCN1CCCC(Cn2ccnc2)C1` (configuration not stated) was -62%; that for `O=C(c1cc(Cl)ccc1OC1CCN(C2CCCC2)CC1)N1CC(O)C1` was -96%. Next, `CC(=O)N[C@@H]1CN(C2CCN(c3ccccc3F)CC2)C[C@H]1C(C)C`: -24.8%. With `CN(C)c1nccc(N2CCO[C@H]3CN(Cc4nccn4C)C[C@H]32)n1`, the INHIBITION is -73.7%. In the case of `Cc1cc(C[C@@H]2CCC[C@H]2NCc2cc(F)ccc2F)on1`, the INHIBITION is given as 20.7%.

As to `COC(=O)c1ccc(CN(C)C(=O)c2cnsn2)cc1`, the INHIBITION is -39.8%. The value for `CCn1cc(-c2cc(-c3cc(CC(=O)O)cs3)nc(N)c2C#N)c(C)n1` was -125%. Next, `CC(C)n1cc(C(=O)N2CCN(c3cccc(C(F)(F)F)c3)CC2)cn1`: -46.5%. Next, `COCc1nc(C(=O)N2CCCC2Cn2cc(C)cn2)cs1` (configuration not stated): -179%; `COCC(=O)N(C)Cc1ccc(F)c(F)c1`: -52.4%; `CCC(CN1CCCC1)n1cncc1-c1cnn(-c2ccccc2)c1` (configuration not stated): 56.2%.

Regarding `CCc1[nH]c2c(CNC(=O)C3CCCN(C)C3)cc(C)cc2c1C` (configuration not stated), the INHIBITION came out at 0.72%. The value for `COCCN1CCN(Cc2c(C)noc2C)Cc2ccc(C)nc21` was -54%. Next, `COc1ccccc1CN1CCCC(Cc2nccnc2N)C1` (configuration not stated): 62.1%; `CN(C)S(=O)(=O)N1CCCC(c2cccc(Cc3ccc(F)cc3)n2)C1` (configuration not stated): -107%; `Cc1ccsc1C(Cc1ccccc1)NC(=O)CSCC(N)=O` (configuration not stated): -9.21%. `COc1ccc(CN(C)[C@@H]2CN(C(=O)c3cncs3)C[C@H]2O)cc1`: the INHIBITION is listed as -40.5%. Next, `CC(C)N(C)Cc1cnc2n1CCN(C(=O)Cc1ccsc1)C2`: -45.1%; `Cc1cc(Cl)ccc1C(=O)N1C[C@H](C2CC2)[C@@H](N)C1`: 61%. The value for `CC(O)CN1CCC(CNCc2ccccc2Cl)CC1` (configuration not stated) was 44.5%; that for `Cc1nc(O)c2nnn(C[C@H]3CCCN3C(=O)c3ccccc3C)c2n1` was -51%. The value for `Cc1cc2ccccc2n1CCC(=O)N1CCC2(CC1)CNC(=O)C2` was -33.5%. Take `COc1cccc([C@H]2CN(C(=O)c3ccccc3)[C@@H]3CCCN[C@H]23)c1`: the INHIBITION is 56.5%. Next, `CN1CCC(c2cccc(Cc3ccc(F)cc3)n2)CC1`: 0.302%; `COCCNC(=O)[C@H]1C[C@@H]2CCN(Cc3nccs3)C[C@H]2O1`: -127%. The value for `COCCC(=O)N1C[C@H]2CN(Cc3cccnc3)C(=O)[C@H]2C1` was -55.2%; that for `CN(Cc1ccccc1)CC(O)Cn1cnc2ccccc2c1=O` (configuration not stated) was -2.56%.

The record behind these values is ChEMBL document CHEMBL4513216, “Probing the Open Global Health Chemical Diversity Library for Multistage-Active Starting Points for Next-Generation Antimalarials” (ACS Infect Dis, 2020).
